Measured values: PubChem BioAssay (NCI)
Compounds without any hit were thinned out: in the full panel of roughly 83,000, 20% have a hit.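 How to read the values: 0–100, growth inhibition (40 = 60% inhibited); 0, no net growth; -100 to 0, cell death (-40 = 40% of starting cells died; -100 = all dead).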 The source made the active and inactive calls. The calls were made as follows: active = growth percent below 10; inactive = the rest.

Key:
Assay in all cases: NCI-60 one-dose screen, 48 h (100 = growth as untreated, 0 = no growth, -100 = all killed)
Conditions in all cases: 10 µM unless noted
[1] = tested on: NCI-H23 lung
[2] = tested on: NCI-H226 lung
[3] = tested on: NCI-H322M lung
[4] = tested on: HOP-62 NSCLC
[5] = tested on: NCI-H460 lung
[6] = tested on: HOP-92 NSCLC
[7] = tested on: NCI-H522 lung
[8] = tested on: A549/ATCC NSCLC
[9] = tested on: 786-0 renal
[10] = tested on: COLO 205 colon
[11] = tested on: DU-145 prostate
[12] = tested on: K-562 leukemia
[13] = tested on: MALME-3M melanoma
[14] = tested on: MDA-MB-231 breast
[15] = tested on: RXF 393 renal
[16] = tested on: SF-268 CNS
[17] = tested on: SF-295 CNS
[18] = tested on: SF-539 CNS
[19] = tested on: UACC-257 melanoma
[20] = tested on: M14 melanoma

Measured: growth

Cc1ccc(S(=O)(=O)OCCCOS(=O)(=O)c2ccc(C)cc2)cc1
inactive: [1] 105% | [2] 107% | [3] 92.3% | [4] 113% | [5] 96.5% | [6] 77.4% | [7] 89% | [8] 93.4% | [9] 90.8% | [10] 110% | [11] 95% | [12] 65.9% | [13] 100% | [14] 110% | [15] 107% | [16] 101% | [17] 107% | [18] 122% | [19] 81.1% | [20] 98%

Cc1nc2cc(O)c(O)cc2cc1Oc1ccc(NC(=O)Nc2ccc(Cl)c(Cl)c2)cc1
inactive: [1] 62.8% | [2] 38.3% | [3] 94% | [4] 35.7% | [5] 62.1% | [6] 37.5% | [8] 50.5% | [9] 103% | [10] 34.7% | [11] 60.3% | [12] 53.9% | [13] 85.2% | [14] 45% | [15] 20.4% | [16] 65.5% | [17] 95.9% | [18] 56.9% | [19] 88.5% | [20] 80.7%
active: [7] 1.87%

COc1cc(-c2nc3sccn3c2-c2ccnc(NCCNS(=O)(=O)c3ccc(Cl)cc3)n2)ccc1F
inactive: [1] 18.7% | [3] 70.4% | [4] 34.7% | [5] 42.2% | [6] 78.8% | [8] 30% | [9] 61.8% | [10] 33.8% | [11] 32.3% | [12] 13.6% | [13] 31.3% | [14] 69% | [15] 33.2% | [16] 30.6% | [17] 40.5% | [18] 80% | [19] 45.1% | [20] 21.5%
active: [2] 8.63% | [7] 1.16%

Cc1ccc2c(-c3nnc(N)s3)cc(=O)oc2c1C
inactive: [1] 95.5% | [2] 97.5% | [3] 98.5% | [4] 101% | [5] 102% | [6] 106% | [7] 102% | [8] 104% | [9] 92.4% | [10] 119% | [11] 116% | [12] 87.3% | [13] 104% | [14] 96.5% | [15] 106% | [16] 102% | [17] 97.4% | [18] 102% | [19] 106% | [20] 101%

O=C(Cn1nnc2ccccc21)N/N=C/c1c[nH]c2ccccc12
inactive: [1] 71% | [2] 77% | [3] 80% | [4] 36.6% | [5] 21% | [6] 57.7% | [7] 18.1% | [8] 49% | [9] 58% | [10] 37.2% | [11] 81% | [12] 15.2% | [13] 61% | [14] 52% | [15] 66.5% | [16] 57.5% | [17] 44.3% | [18] 51.9% | [19] 65.3% | [20] 19.7%

O=C1/C=C/[C@@H](O)[C@@H]2C[C@@H](O)C[C@H]2/C=C/CCC[C@@H](O)CCO1
inactive: [1] 77.1% | [2] 77.3% | [3] 99.3% | [4] 103% | [5] 110% | [6] 98% | [7] 108% | [8] 89.3% | [9] 61.5% | [10] 114% | [11] 105% | [12] 105% | [13] 60.9% | [14] 113% | [15] 52.4% | [16] 85.6% | [17] 89.2% | [18] 101% | [19] 49.3% | [20] 77.8%

CC(C)N1C(=O)/C(=c2\sc3n(c2=O)C2C(NN=3)N(C)C(=O)N2C)c2ccccc21 (stereo not given)
inactive: [1] 74.6% | [2] 83% | [3] 91.6% | [4] 74.7% | [5] 62.2% | [6] 42.9% | [7] 33.9% | [8] 50.8% | [9] 62.7% | [10] 91.1% | [11] 84.3% | [12] 27% | [13] 53.2% | [14] 90.9% | [15] 57.3% | [16] 74.9% | [17] 50.1% | [18] 49.2% | [19] 50% | [20] 44.9%

Cc1ccc(N2C(=O)CCC2=O)cc1
inactive: [1] 101% | [2] 105% | [3] 104% | [4] 99.2% | [5] 99.7% | [6] 96.3% | [7] 74.2% | [8] 102% | [9] 97.4% | [10] 107% | [11] 112% | [12] 113% | [13] 108% | [14] 93.7% | [15] 121% | [16] 103% | [17] 99.7% | [18] 101% | [19] 109% | [20] 90.9%

COc1ccc2cc(-c3ccnc4c(N=Nc5ccc(Cl)cc5)c(N)nn34)ccc2c1
inactive: [1] 108% | [2] 90.2% | [3] 102% | [4] 94.4% | [5] 100% | [6] 98.7% | [7] 95.6% | [8] 81.9% | [9] 106% | [10] 110% | [11] 105% | [12] 86.5% | [13] 97.8% | [14] 101% | [15] 115% | [16] 101% | [17] 102% | [18] 103% | [19] 84.2% | [20] 92.8%

Cc1nc2sc(C(=O)Nc3cccc(Br)c3C)c(N)c2cc1C(O)c1ccccc1 (stereo not given)
inactive: [1] 18.5% | [2] 38.3% | [3] 42.2% | [4] 21.2% | [6] 24% | [9] 15.5% | [13] 56.9% | [15] 37.9% | [16] 16.3% | [17] 20.5% | [19] 52%
active: [5] -0.559% | [7] 2.97% | [8] 9.65% | [10] -51.6% | [11] 6.13% | [12] 6.3% | [14] 3.16% | [18] 1.41% | [20] 9.77%

N#Cc1cncc(-c2ccc3ncnc(Nc4cccc(Cl)c4)c3c2)c1
inactive: [1] 62.4% | [2] 69.9% | [3] 28.7% | [4] 61.5% | [5] 75.2% | [6] 18.6% | [7] 65.2% | [8] 62.3% | [9] 61.6% | [10] 96.6% | [11] 63.4% | [12] 87% | [13] 76.8% | [14] 66.6% | [15] 45.9% | [16] 68.5% | [17] 76% | [18] 78% | [19] 72.6% | [20] 83.8%

O=C1c2ccccc2C(=O)C1c1ccc(Br)cc1
inactive: [1] 81.6% | [2] 103% | [3] 122% | [4] 115% | [5] 102% | [6] 75.1% | [7] 96.9% | [8] 108% | [9] 93.9% | [10] 113% | [11] 118% | [12] 104% | [13] 88.8% | [14] 89.4% | [15] 121% | [16] 113% | [17] 90.5% | [18] 104% | [19] 110% | [20] 109%

CCN1C(=O)N(CC)C2C1NN=c1s/c(=C3\C(=O)N(CC(C)C)c4ccccc43)c(=O)n12 (stereo not given)
active: [5] 5.36% | [7] -2.72% | [17] 6.8% | [18] -23.5%
inactive: [1] 31.1% | [2] 61.5% | [3] 58.1% | [4] 45.6% | [6] 66.3% | [8] 21.6% | [9] 37.2% | [10] 17.6% | [11] 10.4% | [12] 10.5% | [13] 59.6% | [14] 12.3% | [15] 21.9% | [16] 54.9% | [19] 65.5% | [20] 18.8%

COc1ccc(CCN2C(=O)/C(=C/c3ccc(C4Oc5ccccc5C5CC(c6ccccc6)=NN54)cc3)SC2=S)cc1 (stereo not given)
inactive: [1] 100% | [2] 105% | [3] 108% | [4] 98.1% | [5] 110% | [6] 111% | [7] 96% | [8] 108% | [9] 106% | [10] 107% | [11] 110% | [12] 100% | [13] 102% | [14] 92.3% | [15] 107% | [16] 99.2% | [17] 105% | [18] 98.5% | [19] 109% | [20] 102%

Clc1c(Cl)[n+](Cc2ccc3ccccc3c2)cn1Cc1ccc2ccccc2c1
active: [4] -27.6% | [6] -12.1% | [7] -52.5% | [9] -8.06% | [10] -73.9% | [12] -3.01% | [13] -14.1% | [14] 7.04% | [15] -7.52% | [19] -37.7% | [20] -31.9%
inactive: [1] 32.8% | [2] 44.4% | [3] 51% | [5] 26.1% | [8] 52.5% | [11] 32.6% | [16] 20.8% | [17] 45.6% | [18] 58.6%

CCN1C(=O)N(CC)C2C1N=C(SCc1ccc(Cl)cc1)N2/N=C/C=C/c1ccccc1OC (stereo not given)
inactive: [1] 78.2% | [2] 75% | [3] 97.1% | [4] 70% | [5] 85.6% | [6] 50.6% | [7] 34.1% | [8] 53.7% | [9] 86.2% | [10] 59.7% | [11] 90.7% | [12] 20.9% | [13] 60.9% | [14] 75.2% | [15] 49.8% | [16] 64.5% | [17] 57.5% | [18] 68% | [19] 42% | [20] 45.5%
